# Laboratory results: PubChem BioAssay (EPA / NIEHS)
# Active and inactive are the calls of the source. Rule for the calls: active = hit-call score of the fitted dose curve at least 0.9, where 1 is the maximum; inactive = score below 0.9.
# Read-out: growth arrest and DNA damage 45 (GADD45B), GADD45B (gene 4616)
# Assay: LTEA_HepaRG_GADD45B: Life Technologies and Expression Analysis (LTEA) Assay for growth arrest and DNA damage 45 (GADD45B) using HepaRG (AID 2283461)
# Conditions: mRNA level, 48 h; actives raise or lower the signal
# In short: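 HepaRG, ~100,000 cells/well, 48 h plating; serum-free induction medium; cpd 100 uM top, half-log x8, 0.5% DMSO, duplicate, 48 h; lysis in RLT, RNA isolation, qRT-PCR; norm ACTB/GAPDH/POLR2A; bidirectional fit vs DMSO.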
SMILES,outcome,AC50
CC1(C)C(=O)N(Br)C(=O)N1Br,inactive,–
CC(=O)OCCC(C)C,inactive,–
CC(=O)c1ccc2c(c1)[C@H](NC(=O)c1ccc(F)cc1)[C@@H](O)C(C)(C)O2,inactive,–
O=C(CCCCCCCCc1cccnc1)N1CCC(C=C(c2ccccc2)c2ccccc2)CC1,–,84.6 µM (active)
Cn1cnc([N+](=O)[O-])c1Sc1ncnc2nc[nH]c12,inactive,–
C1=CCCC=CCCC=CCC1,inactive,–
O=c1[nH]c2ccc(S(=O)CCN3CCC(Cc4ccc(F)cc4)CC3)cc2o1 (configuration not stated),inactive,–
Cn1c(=O)c2c(ncn2C)n(C)c1=O,inactive,–
O=C1OC(=O)C2C3C=CC(C3)C12 (configuration not stated),inactive,–
CC(C)=CCCC(C)CCO (configuration not stated),inactive,–
Cn1c(=O)cc(Oc2ccc(F)cc2F)c2cnc(NCC(C)(C)O)nc21,inactive,–
CC(C)CC(C)(O)C#CC(C)(O)CC(C)C (configuration not stated),inactive,–
Clc1nc(Cl)c(Cl)c(Cl)c1Cl,inactive,–
COC(=O)c1c(Cl)c(Cl)c(C(=O)OC)c(Cl)c1Cl,inactive,–
CCn1nc(Cc2ccccc2)cc1C1CCN(C[C@H]2C[C@H](N(C)[C@@H](C(=O)O)C(C)C)C[C@@H]2c2cccc(F)c2)CC1,inactive,–
CCC(C)(C)C(=O)O[C@H]1C[C@@H](C)C=C2C=C[C@H](C)[C@H](CC[C@@H]3C[C@@H](O)CC(=O)O3)[C@H]21,inactive,–
CCCC(=O)OCC,inactive,–
CC(C)CCCCCCOC(=O)c1ccc(C(=O)OCCCCCCC(C)C)c(C(=O)OCCCCCCC(C)C)c1,inactive,–
C[C@](N)(Cc1ccc(O)c(O)c1)C(=O)O,inactive,–
COc1ccc(-n2nc(C(F)F)cc2-c2ccc(S(C)=O)cc2)cc1 (configuration not stated),inactive,–
CCOCCO,inactive,–
O=C(NS(=O)(=O)/C=C/c1ccccc1)c1ccc(F)cc1Cl,inactive,–
CCCCCCCCCCCCCCCO,inactive,–
CCOC(=O)COc1ccc2c(c1)CC(NCC(O)c1cccc(Cl)c1)CC2 (configuration not stated),inactive,–
CCCCCCCCO,inactive,–
CC(C)c1cccc(C(C)C)c1N1C(=O)c2ccc(O)cc2C1=O,inactive,–
CNCc1ccc(NC(=O)c2c[nH]c3c2C(=O)CCC3)cc1,inactive,–
CN(C)c1ccc(N=NS(=O)(=O)O)cc1,–,31 µM (active)
O=C(O)CCN(C1(C(=O)NO)CCCC1)S(=O)(=O)c1ccc(Oc2ccc(F)cc2)cc1,inactive,–

# Read-out: ABC Transporter (ABCC3), ABCC3 (gene 8714)
# Assay: LTEA_HepaRG_ABCC3: Life Technologies and Expression Analysis (LTEA) Assay for ABC Transporter (ABCC3) using HepaRG (AID 2283462)
# Conditions: mRNA level, 48 h; actives raise or lower the signal
# In short: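 Human HepaRG, 48 h dosing, 8-pt half-log series from 100 uM, 0.5% DMSO vehicle, duplicates. ABCC3 mRNA by TaqMan qRT-PCR, housekeeping-normalized; bidirectional curve fit vs DMSO.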
SMILES,outcome,AC50
CC1(C)C(=O)N(Br)C(=O)N1Br,inactive,–
CC(=O)OCCC(C)C,inactive,–
CC(=O)c1ccc2c(c1)[C@H](NC(=O)c1ccc(F)cc1)[C@@H](O)C(C)(C)O2,inactive,–
O=C(CCCCCCCCc1cccnc1)N1CCC(C=C(c2ccccc2)c2ccccc2)CC1,inactive,–
Cn1cnc([N+](=O)[O-])c1Sc1ncnc2nc[nH]c12,inactive,–
C1=CCCC=CCCC=CCC1,inactive,–
O=c1[nH]c2ccc(S(=O)CCN3CCC(Cc4ccc(F)cc4)CC3)cc2o1 (configuration not stated),inactive,–
Cn1c(=O)c2c(ncn2C)n(C)c1=O,inactive,–
O=C1OC(=O)C2C3C=CC(C3)C12 (configuration not stated),inactive,–
CC(C)=CCCC(C)CCO (configuration not stated),inactive,–
Cn1c(=O)cc(Oc2ccc(F)cc2F)c2cnc(NCC(C)(C)O)nc21,inactive,–
CC(C)CC(C)(O)C#CC(C)(O)CC(C)C (configuration not stated),inactive,–
Clc1nc(Cl)c(Cl)c(Cl)c1Cl,inactive,–
COC(=O)c1c(Cl)c(Cl)c(C(=O)OC)c(Cl)c1Cl,inactive,–
CCn1nc(Cc2ccccc2)cc1C1CCN(C[C@H]2C[C@H](N(C)[C@@H](C(=O)O)C(C)C)C[C@@H]2c2cccc(F)c2)CC1,–,50 µM (active)
CCC(C)(C)C(=O)O[C@H]1C[C@@H](C)C=C2C=C[C@H](C)[C@H](CC[C@@H]3C[C@@H](O)CC(=O)O3)[C@H]21,inactive,–
CCCC(=O)OCC,inactive,–
CC(C)CCCCCCOC(=O)c1ccc(C(=O)OCCCCCCC(C)C)c(C(=O)OCCCCCCC(C)C)c1,inactive,–
C[C@](N)(Cc1ccc(O)c(O)c1)C(=O)O,inactive,–
COc1ccc(-n2nc(C(F)F)cc2-c2ccc(S(C)=O)cc2)cc1 (configuration not stated),inactive,–
CCOCCO,inactive,–
O=C(NS(=O)(=O)/C=C/c1ccccc1)c1ccc(F)cc1Cl,inactive,–
CCCCCCCCCCCCCCCO,inactive,–
CCOC(=O)COc1ccc2c(c1)CC(NCC(O)c1cccc(Cl)c1)CC2 (configuration not stated),inactive,–
CCCCCCCCO,inactive,–
CC(C)c1cccc(C(C)C)c1N1C(=O)c2ccc(O)cc2C1=O,–,84.3 µM (active)
CNCc1ccc(NC(=O)c2c[nH]c3c2C(=O)CCC3)cc1,inactive,–
CN(C)c1ccc(N=NS(=O)(=O)O)cc1,inactive,–
O=C(O)CCN(C1(C(=O)NO)CCCC1)S(=O)(=O)c1ccc(Oc2ccc(F)cc2)cc1,inactive,–

# Read-out: ABC Transporter (ABCB11), ABCB11 (gene 8647)
# Assay: LTEA_HepaRG_ABCB11: Life Technologies and Expression Analysis (LTEA) Assay for ABC Transporter (ABCB11) using HepaRG (AID 2283463)
# Conditions: mRNA level, 48 h; actives raise or lower the signal
# In short: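 ABCB11 transcript levels are read by Fluidigm TaqMan qRT-PCR after 48 h chemical treatment of human HepaRG cells. Concentrations span 100 uM downward in half-log steps with 0.5% DMSO; gain or loss is fitted against DMSO controls.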
SMILES,outcome,AC50
CC1(C)C(=O)N(Br)C(=O)N1Br,inactive,–
CC(=O)OCCC(C)C,inactive,–
CC(=O)c1ccc2c(c1)[C@H](NC(=O)c1ccc(F)cc1)[C@@H](O)C(C)(C)O2,inactive,–
O=C(CCCCCCCCc1cccnc1)N1CCC(C=C(c2ccccc2)c2ccccc2)CC1,–,14.3 µM (active)
Cn1cnc([N+](=O)[O-])c1Sc1ncnc2nc[nH]c12,–,11.2 µM (active)
C1=CCCC=CCCC=CCC1,inactive,–
O=c1[nH]c2ccc(S(=O)CCN3CCC(Cc4ccc(F)cc4)CC3)cc2o1 (configuration not stated),inactive,–
Cn1c(=O)c2c(ncn2C)n(C)c1=O,inactive,–
O=C1OC(=O)C2C3C=CC(C3)C12 (configuration not stated),inactive,–
CC(C)=CCCC(C)CCO (configuration not stated),inactive,–
Cn1c(=O)cc(Oc2ccc(F)cc2F)c2cnc(NCC(C)(C)O)nc21,–,12.7 µM (active)
CC(C)CC(C)(O)C#CC(C)(O)CC(C)C (configuration not stated),inactive,–
Clc1nc(Cl)c(Cl)c(Cl)c1Cl,inactive,–
COC(=O)c1c(Cl)c(Cl)c(C(=O)OC)c(Cl)c1Cl,inactive,–
CCn1nc(Cc2ccccc2)cc1C1CCN(C[C@H]2C[C@H](N(C)[C@@H](C(=O)O)C(C)C)C[C@@H]2c2cccc(F)c2)CC1,inactive,–
CCC(C)(C)C(=O)O[C@H]1C[C@@H](C)C=C2C=C[C@H](C)[C@H](CC[C@@H]3C[C@@H](O)CC(=O)O3)[C@H]21,–,50 µM (active)
CCCC(=O)OCC,inactive,–
CC(C)CCCCCCOC(=O)c1ccc(C(=O)OCCCCCCC(C)C)c(C(=O)OCCCCCCC(C)C)c1,inactive,–
C[C@](N)(Cc1ccc(O)c(O)c1)C(=O)O,inactive,–
COc1ccc(-n2nc(C(F)F)cc2-c2ccc(S(C)=O)cc2)cc1 (configuration not stated),–,17.3 µM (active)
CCOCCO,inactive,–
O=C(NS(=O)(=O)/C=C/c1ccccc1)c1ccc(F)cc1Cl,–,50 µM (active)
CCCCCCCCCCCCCCCO,inactive,–
CCOC(=O)COc1ccc2c(c1)CC(NCC(O)c1cccc(Cl)c1)CC2 (configuration not stated),inactive,–
CCCCCCCCO,inactive,–
CC(C)c1cccc(C(C)C)c1N1C(=O)c2ccc(O)cc2C1=O,–,89.9 µM (active)
CNCc1ccc(NC(=O)c2c[nH]c3c2C(=O)CCC3)cc1,inactive,–
CN(C)c1ccc(N=NS(=O)(=O)O)cc1,–,21 µM (active)
O=C(O)CCN(C1(C(=O)NO)CCCC1)S(=O)(=O)c1ccc(Oc2ccc(F)cc2)cc1,inactive,–
